High-throughput results as filed in PubChem BioAssay.
PAFAH1B3 inh: blocks human PAF acetylhydrolase 1B catalytic subunit 3; Q15102; recombinant PAFAH1B3, FP-rhodamine probe, fluorescence polarization; inhibition, % at 3.39 µM; 340,000 compounds, 0.28% hits; AID 492972;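 active = inhibition above the screen-wide average of all tested compounds plus 3 SD, cut at about 25% in these data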
pPAFAH inh: pPAFAH (human) enzyme inhibition. recombinant pPAFAH, FP-rhodamine probe fluorescence polarization. 330,000 compounds, 1.5% hits. inhibition, % at 3.39 µM. AID 463082;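 active = inhibition above the mean inhibition across the screen plus 3 SD, cut at about 25% in these data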;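 also: inhibitors block binding of the rhodamine activity-based probe so polarization drops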
Target sequence (Q13093 whole entry, looked up): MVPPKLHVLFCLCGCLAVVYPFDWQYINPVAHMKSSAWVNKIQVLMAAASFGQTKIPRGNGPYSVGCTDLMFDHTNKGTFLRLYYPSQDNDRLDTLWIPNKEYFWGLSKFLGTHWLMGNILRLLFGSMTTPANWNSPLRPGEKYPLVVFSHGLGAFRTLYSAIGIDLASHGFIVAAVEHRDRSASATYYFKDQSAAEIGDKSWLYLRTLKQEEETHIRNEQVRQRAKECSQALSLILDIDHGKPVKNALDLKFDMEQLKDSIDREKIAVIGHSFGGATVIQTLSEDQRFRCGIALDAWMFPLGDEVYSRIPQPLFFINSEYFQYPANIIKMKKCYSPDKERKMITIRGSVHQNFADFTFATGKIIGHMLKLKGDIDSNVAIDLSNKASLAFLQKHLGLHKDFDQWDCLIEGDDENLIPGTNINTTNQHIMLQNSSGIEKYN
PAFAH1B2 inh: blocks human PAF acetylhydrolase 1b catalytic subunit 2. recombinant PAFAH1B2, FP-rhodamine activity probe, fluorescence polarization. 340,000 compounds, 1.2% hits. P68402. inhibition, % at 3.39 µM;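 active = inhibition above the mean of all tested compounds plus 3 SD, cut at about 24% in these data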
PAFAH2 FP inh: PAFAH2 (human) inhibition; Q99487; recombinant PAFAH2, FP-rhodamine activity probe, fluorescence polarization; inhibition, % at 3.39 µM; 340,000 compounds, 0.99% hits; AID 492956;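 active = inhibition above the mean over all tested compounds plus 3 SD, cut at about 30% in these data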;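 also: inhibitors block probe labeling of enzyme so polarization drops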
LYPLA2 inh: counter-screen for PME1 inhibitors: inhibitors of human LYPLA2 | recombinant LYPLA2, FP-Rh probe fluorescence polarization | inhibition, % at 5.9 µM | 320,000 compounds, 0.38% hits;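 active = inhibition above the screen-wide mean plus 3 SD, limit set per campaign, cut at about 26% in these data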
LYPLA1 inh: counter-screen for PME1 inhibitors: inhibitors of human LYPLA1. recombinant LYPLA1, FP-Rh probe fluorescence polarization. O75608. inhibition, % at 5.9 µM. 320,000 compounds, 0.16% hits;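 active = inhibition above the mean of all tested compounds plus 3 SD, set per campaign, cut at about 14% in these data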;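 also: inhibitors block serine hydrolase probe labeling of LYPLA1 so polarization falls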
PAFAH1B3 confirm: confirmation of human PAFAH1B3 inhibitors | shares compounds with PAFAH1B3 inh | recombinant PAFAH1B3, FP-Rh activity-based probe, fluorescence polarization | inhibition, % at 3.39 µM | 390 compounds, 30% hits | AID 493032;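 active = average inhibition over triplicate runs above the hit cutoff set in the earlier primary screen, cut at about 25% in these data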
Hits are given with their value; 0 = inactive; - = not tested or not shown; ! = a repeat was not active. Compounds with a hit are over-represented: about 2.9% of the library has one in this group of screens.

SMILES	PAFAH1B3 inh	pPAFAH inh	PAFAH1B2 inh	PAFAH2 FP inh	LYPLA2 inh	LYPLA1 inh	PAFAH1B3 confirm
C/C(=N/Nc1ccc(C(=O)O)cc1)c1ccc2c(c1)Nc1ccccc1S2	26	-	0	0	-	-	0
C=CCn1c(N)c(C(=O)NCC2CCCO2)c2nc3ccccc3nc21 (stereo unspecified)	26	0	0	0	0	0	0
CCc1ccc(/C=C/C(=O)C2C(=O)c3ccccc3C2=O)cc1	27.6	0	0	0	0	0	0
O=C(NCC1CCCN1S(=O)(=O)c1cccs1)c1cccc(Cl)c1 (stereo unspecified)	0	0	0	0	0	0	-
Nc1cnccc1C(=O)O	27.9	0	0	0	0	0	0
CCN(C(=O)CSc1cc(C)c2ccccc2n1)C1CCS(=O)(=O)C1 (stereo unspecified)	0	0	0	0	0	0	-
CC(C)C1Nc2ccc(C(=O)O)cc2C2C=CCC21 (stereo unspecified)	29.1	0	0	0	0	0	0
CCn1c(SCC(=O)Nc2oc(-c3ccccc3)c(-c3ccccc3)c2C#N)nnc1-c1ccncc1	0	0	0	0	0	0	-
O=Cc1ccc(O)c2ncccc12	29.3	-	0	0	-	-	0
Cc1cc(C)nc(N2CCC(C(=O)Nc3ccc(Oc4ccccc4)cc3)CC2)n1	108.4	0	0	0	0	0	0
O=C(COC(=O)c1ccc([N+](=O)[O-])s1)Nc1ncc(C(F)(F)F)cc1Cl	30	0	0	0	0	0	0
Cc1ccc(OCC(=O)N2CCC3(CC2)CC(=O)c2ccccc2O3)cc1	0	0	0	0	0	0	-
COc1cccc(C(=O)OCC(=O)N2CCc3ccccc3C2)c1	0	0	0	0	-	-	-
CC(=O)Nc1ccc(S(=O)(=O)/N=C2\C(=O)c3ccccc3C([O-])=C2n2cc[n+](-c3ccccn3)c2)cc1	38.2	0	0	0	0	0	0
CC(=O)N(C(C)=O)c1c(N2CCCC2)c2ccccc2oc1=O	0	0	0	0	0	0	-
O=C(COC(=O)c1ccc(Br)o1)Nc1cccc(S(=O)(=O)N2CCCCC2)c1	0	0	0	0	-	-	-
CCOc1ccc(N2CC(C(=O)NCc3ccccc3)CC2=O)cc1 (stereo unspecified)	0	0	0	0	0	0	-
CC(=C1C(=O)c2ccccc2C1=O)N1CCc2ccccc2C1	27	0	0	0	0	0	0
O=C1C=C(N(CCO)Cc2ccccc2)c2ccccc2C1=O	44	-	0	0	-	-	29
Cc1cc(N=Nc2ccccc2)cc(C)c1NC(=O)C(F)(F)F	0	-	0	0	-	-	-
COc1ccccc1NS(=O)(=O)c1cccc(C(=O)NCC(c2ccc(F)cc2)N2CCOCC2)c1 (stereo unspecified)	32	0	0	0	0	0	0
Cc1ccc(S(=O)(=O)/N=C2\C(=O)c3ccccc3C([O-])=C2n2cc[n+](CCC(C)C)c2)cc1	25.6	0	0	0	0	0	0
CCOc1nc(Nc2ccc([N+](=O)[O-])cc2)nc(NC(C)(C)C)n1	0	0	0	0	0	0	-
COc1ccc(-c2nn(-c3ccccc3)cc2C(N)=O)cc1OC	0	0	0	0	0	0	-
O=C(N/N=C/c1ccccc1O)NC12CC3CC(CC(C3)C1)C2	26.2	0	0	0	0	0	0
SMILES	PAFAH1B3 inh	pPAFAH inh	PAFAH1B2 inh	PAFAH2 FP inh	LYPLA2 inh	LYPLA1 inh	PAFAH1B3 confirm
Cc1ccc(C(=O)OCC(=O)NCc2ccc3c(c2)OCO3)cc1S(=O)(=O)N1CCOCC1	0	0	0	0	-	-	-
CS/C(=N\S(=O)(=O)c1cccs1)NC(=O)CSc1nc2ccccc2s1	31!	0	0	0	0	0	0
CNC(=O)c1[nH]nc2c1CCc1cc(OC)ccc1-2	28.2	0	0	0	0	0	0
O=C1N/C(=C\c2ccc(O)cc2)C(=O)c2ccccc21	33	0	0	0	0	0	0
COC(=O)c1cc2c(n1S(=O)(=O)c1ccc(C)cc1)C(=O)C(=O)c1[nH]cc(C(=O)OCc3ccccc3)c1-2	39	-	0	0	-	-	34
Cn1c(SCC(=O)Nc2ccc3cn[nH]c3c2)nnc1-c1cnccn1	0	0	0	0	0	0	-
O=c1[nH]c(Nc2ccc(F)cc2)cc2ccccc12	56	0	0	0	0	0	0
